Counter-ions that a name gives are not always drawn. ± gives the standard deviation of the averaged measurements.
test system: E. coli TESEC Alr+ wild-type control; test: growth (OD600 after 10 h); higher = more growth (less inhibition); conditions: compound 0.1 mM; raw OD600 reference: median of DMSO wells 0.49, cell-free background 0.052
Method: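 TESEC Mtb Alr E. coli (ΔaraC ΔtolC ΔentC Δalr ΔdadX, arabinose-inducible Mtb Alr) or the Alr+ wild-type control strain, grown in defined M9-fructose medium without D-alanine in 96-well plates with Prestwick library compounds at 0.1 mM and 1% DMSO. Low Alr induction is 0.1 µM arabinose and high induction is 10 mM arabinose.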

SMILES | growth
Nc1ccc(S(=O)(=O)c2ccc(N)cc2)cc1 [Dapsone] | 0.491 ± 0.054
CCOc1ccc2nc(S(N)(=O)=O)sc2c1 [Ethoxzolamide] | 0.552 ± 0.11
Cc1cc(O)c(C(=O)N[C@@H](C(=O)N[C@@H]2C(=O)N3C(C(=O)O)=C(CSc4nnnn4C)CS[C@H]23)c2ccc(O)cc2)cn1 [Cefpiramide] | 0.584 ± 0.046
COC(=O)C1=C(C)NC(C)=C(C(=O)OC(C)C)C1c1cccc2nonc12 (stereo not given) [Isradipine] | 0.379 ± 0.0051
Nc1nc2c(ncn2COCCO)c(=O)[nH]1 [Acyclovir] | 0.47 ± 0.04
CC1(C)[C@@H](OC(=O)CCC(=O)O)CC[C@]2(C)[C@H]3C(=O)C=C4[C@@H]5C[C@@](C)(C(=O)O)CC[C@]5(C)CC[C@@]4(C)[C@]3(C)CC[C@@H]12 [Carbenoxolone disodium salt] | 0.426 ± 0.03
NS(=O)(=O)c1cc2c(cc1Cl)N=CNS2(=O)=O [Chlorothiazide] | 0.494 ± 0.032
CC1=Nc2ccc(Cl)cc2S(=O)(=O)N1 [Diazoxide] | 0.465 ± 0.041
Cc1ccccc1OCC(O)CO (stereo not given) [Mephenesin] | 0.494 ± 0.1
CC(C)c1ccc2oc3nc(N)c(C(=O)O)cc3c(=O)c2c1 [Amlexanox] | 0.416 ± 0.015
CC(N)CCCC(C)(C)O (stereo not given) [Heptaminol hydrochloride] | 0.501 ± 0.054
N=C(N)c1ccc(OCCCCCOc2ccc(C(=N)N)cc2)cc1 [Pentamidine isethionate] | 0.194 ± 0.068
O=C(O)c1ccccc1C(=O)Nc1ccc(S(=O)(=O)Nc2nccs2)cc1 [Phthalylsulfathiazole] | 0.47 ± 0.037
CCCNC(=O)NS(=O)(=O)c1ccc(Cl)cc1 [Chlorpropamide] | 0.525 ± 0.065
CSc1nc2cc(Cl)c(Oc3cccc(Cl)c3Cl)cc2[nH]1 [Triclabendazole] | 0.0897 ± 0.0096
COCCc1ccc(OCC(O)CNC(C)C)cc1 (racemic) [Metoprolol-(+,-) (+)-tartrate salt] | 0.494 ± 0.11
C#C[C@]1(O)CC[C@H]2[C@@H]3CCc4cc(OC)ccc4[C@H]3CC[C@@]21C [Ethynylestradiol 3-methyl ether] | 0.564 ± 0.025
C#C[C@]1(O)CC[C@H]2[C@@H]3[C@H](C)CC4=C(CCC(=O)C4)[C@H]3CC[C@@]21C [Tibolone] | 0.393 ± 0.015
O=C(O)c1cc(/N=N/c2ccc(S(=O)(=O)Nc3ccccn3)cc2)ccc1O [Sulfasalazine] | 0.473 ± 0.032
CCCCC1C(=O)N(c2ccccc2)N(c2ccc(O)cc2)C1=O (stereo not given) [Oxyphenbutazone] | 0.436 ± 0.036

SMILES | growth
CCC1NC(=O)c2cc(S(N)(=O)=O)c(Cl)cc2N1 (stereo not given) [Quinethazone] | 0.463 ± 0.013
COc1ccc2cc([C@@H](C)C(=O)O)ccc2c1 [(R) -Naproxen sodium salt] | 0.448 ± 0.03
COc1cc(NS(=O)(=O)c2ccc(N)cc2)nc(OC)n1 [Sulfadimethoxine] | 0.46 ± 0.053
COC(=O)C1=C(C)NC(C)=C(C(=O)OCCN(C)Cc2ccccc2)C1c1cccc([N+](=O)[O-])c1 (stereo not given) [Nicardipine hydrochloride] | 0.0588 ± 0.0012
COC1=C(OC)C(=O)C(CCCCCCCCCCO)=C(C)C1=O [Idebenone] | 0.0491 ± 0.0001
OCCN1CCN(CCCN2c3ccccc3Sc3ccc(C(F)(F)F)cc32)CC1 [Fluphenazine dihydrochloride] | 0.04827 ± 0.00025
Nc1ccn([C@@H]2O[C@H](CO)[C@@H](O)[C@@H]2O)c(=O)n1 [Cytarabine] | 0.552 ± 0.051
CCOc1ccccc1OC(c1ccccc1)C1CNCCO1 (stereo not given) [Reboxetine mesylate] | 0.542 ± 0.061
CN1CCCN=C1/C=C/c1cccs1 [Pyrantel tartrate] | 0.458 ± 0.043
COc1cc(Cc2cnc(N)nc2N)cc(OC)c1OC [Trimethoprim] | 0.0896 ± 0.0014
NC1CCN(c2nc3c(cc2F)c(=O)c(C(=O)O)cn3-c2ccc(F)cc2F)C1 (stereo not given) [Tosufloxacin hydrochloride] | 0.0604 ± 0.0041
CC(C(O)c1ccc(O)cc1)N1CCC(Cc2ccccc2)CC1 (stereo not given) [Ifenprodil tartrate] | 0.453 ± 0.037
c1ccc(C2CN3CCSC3=N2)cc1 (stereo not given) [Tetramisole hydrochloride] | 0.529 ± 0.087
CCOc1ccc2ccccc2c1C(=O)N[C@@H]1C(=O)N2[C@@H]1SC(C)(C)[C@@H]2C(=O)O [Nafcillin sodium salt monohydrate] | 0.6426 ± 0.0049
O=S(=O)(O)CCS [Mesna] | 0.513 ± 0.074
COc1ccccc1OCCNCC(O)COc1cccc2[nH]c3ccccc3c12 (stereo not given) [Carvedilol] | 0.167 ± 0.11
CC(C)NCC(O)c1cc(O)cc(O)c1 (stereo not given) [Metaproterenol sulfate, orciprenaline sulfate] | 0.635 ± 0.09
CC1=C(/C=C/C(C)=C/C=C/C(C)=C/C(=O)O)C(C)(C)CCC1 [Retinoic acid] | 0.476 ± 0.045
Nc1cc(-c2ccncc2)c[nH]c1=O [Amrinone] | 0.446 ± 0.027
CN(Cc1ccc(C(C)(C)C)cc1)Cc1cccc2ccccc12 [Butenafine Hydrochloride] | 0.399 ± 0.012
